Results as given in PubChem BioAssay (Tox21).
Inconclusive results are not listed. Activity calls are given as the source filed them. Unless noted, calls follow the shape of the full dose curve.

What was measured:
[1] = Nuclear factor erythroid 2-related factor 2/antioxidant responsive element (Nrf2/ARE) small molecule agonists: qHTS cell viability counter screen in human keratinocytes (AID 1919968; active = well fitted curve in the direction sought with a large enough effect in the repeat runs; an effect the other way counts as inactive or inconclusive; also: nearly all actives have a fitted effect of over 55% in size)
How it was run: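 CellTiter-Fluor fluorescence, read 1 h after reagent, gave viability in the same wells as the ARE-luciferase assay. KeratinoSens cells (1,500/well) had 23 h compound exposure at 37 C/5% CO2 following 5 h plating.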

[2] = Nuclear factor erythroid 2-related factor 2/antioxidant responsive element (Nrf2/ARE) small molecule agonists: luciferase reporter gene qHTS assay in human keratinocytes (AID 1919969); also: nearly all actives have a fitted effect of over 35% in size
[3] = target: Gonadotropin-releasing hormone receptor (Homo sapiens) (UniProt P30968); assay: Human gonadotropin-releasing hormone receptor (GnRHR) small molecule agonists, calcium flux assay in GnRHR-HEK293 cells (AID 1920063); also: nearly all actives have a fitted effect of over 35% in size
Gonadotropin-releasing hormone receptor (Homo sapiens), sequence (P30968 whole entry, looked up): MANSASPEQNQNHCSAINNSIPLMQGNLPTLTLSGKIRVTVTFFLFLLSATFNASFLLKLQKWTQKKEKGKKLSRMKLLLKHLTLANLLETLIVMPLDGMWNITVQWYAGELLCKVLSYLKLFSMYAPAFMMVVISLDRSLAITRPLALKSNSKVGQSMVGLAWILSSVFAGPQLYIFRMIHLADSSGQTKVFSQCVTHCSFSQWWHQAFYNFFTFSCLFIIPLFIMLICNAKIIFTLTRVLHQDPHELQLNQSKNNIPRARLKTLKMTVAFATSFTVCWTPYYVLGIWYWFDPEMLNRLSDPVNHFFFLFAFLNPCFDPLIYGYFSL
How it was run: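 Agonist mode: compounds at 15 concentrations, in triplicate, went onto calcium dye-loaded GnRHR-HEK293 cells. Intracellular calcium was then followed as 480/540 nm fluorescence at 1 s intervals over 3 min.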

[4] = target: KiSS-1 receptor (Homo sapiens) (UniProt Q969F8); assay: Human kisspeptin (KISS1R) small molecule agonists, calcium flux assay in KISS1R-HEK293 cells (AID 1920064; active = well fitted curve in the direction sought with a large enough effect in the repeat runs; an effect the other way counts as inactive or inconclusive)
KiSS-1 receptor (Homo sapiens), sequence (Q969F8 whole entry, looked up): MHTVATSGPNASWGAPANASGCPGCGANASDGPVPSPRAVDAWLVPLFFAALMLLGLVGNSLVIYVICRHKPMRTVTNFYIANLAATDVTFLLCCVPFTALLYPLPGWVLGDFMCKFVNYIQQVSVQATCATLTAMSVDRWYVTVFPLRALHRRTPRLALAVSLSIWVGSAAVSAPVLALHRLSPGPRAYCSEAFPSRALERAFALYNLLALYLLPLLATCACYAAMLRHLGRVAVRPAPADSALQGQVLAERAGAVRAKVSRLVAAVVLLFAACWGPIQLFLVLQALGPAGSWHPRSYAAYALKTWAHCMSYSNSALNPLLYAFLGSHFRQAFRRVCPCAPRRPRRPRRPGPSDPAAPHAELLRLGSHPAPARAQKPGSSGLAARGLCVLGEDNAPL
How it was run: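 Agonist mode: intracellular calcium rise tracked at 1 s intervals over 3 min (480/540 nm) immediately after compound addition to dye-loaded KISS1R-HEK293 stable cells. Each compound tested at 15 concentrations in triplicate.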

[5] = p53 small molecule agonists, cell-based qHTS assay with human liver microsomes (AID 1963577);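 also: p53 response element beta-lactamase reporter cells with liver microsomes plus NADPH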
How it was run: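 Reporter activation was measured by LiveBLAzer fluorescence intensity in p53RE-bla cells, which had been exposed to compounds for 16 h at 37 C alongside 0.5 mg/mL human liver microsomes and 0.5 mg/mL NADPH (final concentrations).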

[6] = p53 small molecule agonists, cell-based qHTS assay with human liver microsomes: qHTS cell viability counter screen (AID 1963579); also: nearly all actives have a fitted effect of over 45% in size
How it was run: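 HLM-supplemented (0.5 mg/mL final) and NADPH-supplemented (0.5 mg/mL final) p53RE-bla cultures, 4,000 cells per well, were dosed with compounds in DMSO for 16 h at 37 C; luminescent ATP detection (CellTiter-Glo, 30 min, room temperature) quantified surviving cells.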

[7] = p53 small molecule agonists, cell-based qHTS assay with rat liver microsomes: qHTS cell viability counter screen (AID 1963580); also: nearly all actives have a fitted effect of over 45% in size
How it was run: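 Cytotoxicity counter screen: intracellular ATP measured by CellTiter-Glo luminescence in the same wells as the beta-lactamase reporter read, on HCT-116 p53RE-bla cells exposed 16 h at 37 C to compounds with rat liver microsomes and NADPH, each 0.5 mg/mL final.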

[8] = p53 small molecule agonists, cell-based qHTS assay: qHTS cell viability counter screen (AID 1963581); also: nearly all actives have a fitted effect of over 45% in size
How it was run: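 Counter screen read by CellTiter-Glo luminescence (ATP content, 30 min at room temperature), run in the same wells as the beta-lactamase reporter read. HCT-116 p53RE-bla cells saw compounds for 16 h at 37 C.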

[9] = p53 small molecule agonists, cell-based qHTS assay (AID 1963582; active = well fitted activation curve with a large enough effect in the signal ratio in the repeat runs, not every such curve was filed as active; the % refers to the signal ratio)
How it was run: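 Read-out is beta-lactamase FRET fluorescence after 2 h at room temperature with LiveBLAzer B/G substrate. p53 response element-bla cells were treated 16 h at 37 C with compounds in DMSO, added 5 h after seeding.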

[10] = target: 5-hydroxytryptamine receptor 2A (Homo sapiens) (UniProt P28223); assay: 5-hydroxytryptamine receptor 2A (HTR2A) small molecule antagonists, cell-based qHTS assay (AID 1963586); also: nearly all actives have a fitted effect of over 45% in size
5-hydroxytryptamine receptor 2A (Homo sapiens), sequence (P28223 whole entry, looked up): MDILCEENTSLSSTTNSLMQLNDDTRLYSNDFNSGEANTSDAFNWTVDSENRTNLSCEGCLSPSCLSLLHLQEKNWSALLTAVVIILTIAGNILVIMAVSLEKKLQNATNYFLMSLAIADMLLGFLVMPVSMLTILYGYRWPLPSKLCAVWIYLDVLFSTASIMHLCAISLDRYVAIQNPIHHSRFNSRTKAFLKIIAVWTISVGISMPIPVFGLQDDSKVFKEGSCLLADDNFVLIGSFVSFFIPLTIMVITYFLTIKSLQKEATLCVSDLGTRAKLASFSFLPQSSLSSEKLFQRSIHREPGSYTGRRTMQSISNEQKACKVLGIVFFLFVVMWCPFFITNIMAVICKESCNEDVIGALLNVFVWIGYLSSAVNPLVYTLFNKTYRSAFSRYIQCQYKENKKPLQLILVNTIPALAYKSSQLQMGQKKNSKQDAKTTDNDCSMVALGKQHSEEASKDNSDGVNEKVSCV
How it was run: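 CHO cells stably expressing human HTR2A were plated for 18 h at 37 C, then loaded with calcium dye for 1 h. Compounds were preincubated 5 min at room temperature before DOI (4 nM solution) was added. Kinetic fluorescence was read for 3 min.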

[11] = target: 5-hydroxytryptamine receptor 2A (Homo sapiens) (UniProt P28223); assay: 5-hydroxytryptamine receptor 2A (HTR2A) small molecule agonists, cell-based qHTS assay (AID 1963587); also: nearly all actives have a fitted effect of over 30% in size
How it was run: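 CHO cells stably expressing human HTR2A, plated 18 h, loaded with calcium dye 1 h at 37 C. Agonist mode: compounds added and intracellular calcium fluorescence recorded kinetically for 2 min at 1 sec intervals.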

[12] = target: Muscarinic acetylcholine receptor M1 (Homo sapiens) (UniProt P11229); assay: Cholinergic receptor muscarinic 1 (CHRM1) small molecule antagonists, cell-based qHTS assay (AID 1963588); also: nearly all actives have a fitted effect of over 40% in size
Muscarinic acetylcholine receptor M1 (Homo sapiens), sequence (P11229 whole entry, looked up): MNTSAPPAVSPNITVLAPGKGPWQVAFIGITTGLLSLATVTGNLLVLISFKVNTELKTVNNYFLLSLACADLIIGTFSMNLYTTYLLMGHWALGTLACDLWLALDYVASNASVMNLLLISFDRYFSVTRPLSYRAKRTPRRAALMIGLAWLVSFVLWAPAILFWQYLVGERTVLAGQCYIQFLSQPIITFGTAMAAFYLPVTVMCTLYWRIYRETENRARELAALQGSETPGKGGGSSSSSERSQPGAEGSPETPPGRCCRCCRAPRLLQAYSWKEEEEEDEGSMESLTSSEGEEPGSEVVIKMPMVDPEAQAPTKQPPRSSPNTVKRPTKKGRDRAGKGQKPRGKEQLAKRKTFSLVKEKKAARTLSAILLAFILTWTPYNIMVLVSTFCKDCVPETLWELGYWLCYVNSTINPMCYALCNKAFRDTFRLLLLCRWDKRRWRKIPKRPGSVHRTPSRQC
How it was run: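 Compounds were tested at 15 concentrations in three independent runs. Dye-loaded CHRM1-CHO cells were exposed 5 min at room temperature before stimulation by acetylcholine added at 50nM. Intracellular calcium was read kinetically on FDSS for 3 min.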

[13] = target: Muscarinic acetylcholine receptor M1 (Homo sapiens) (UniProt P11229); assay: Cholinergic receptor muscarinic 1 (CHRM1) small molecule agonists, cell-based qHTS assay (AID 1963589); also: nearly all actives have a fitted effect of over 35% in size
How it was run: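 Agonist-mode calcium-flux screen: compounds at 15 concentrations, three independent runs, were pin-transferred onto dye-loaded human CHRM1-CHO cells. Fluorescence was then recorded kinetically every second over minutes.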

[14] = cAMP Responsive Elements (CRE) small molecule agonists, cell-based qHTS assay (AID 1963590)
How it was run: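 Agonist mode: compound added to CRE-bla HEK 293T cells (2,000/well, 18 h after plating) for 3 h at 37 C/5% CO2. Reporter activity detected via FRET beta-lactamase substrate, 2 h room-temperature loading.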

[15] = cAMP Responsive Elements (CRE) small molecule antagonists, cell-based qHTS assay (AID 1963591; active = well fitted inhibition curve with a large enough effect in the signal ratio in the repeat runs, not every such curve was filed as active; the % refers to the signal ratio)
How it was run: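 Antagonist mode: compounds are added alongside the adenylyl cyclase activator NKH477 (0.25 uM final) to CRE-bla HEK293T cells for 3 h. LiveBLAzer FRET substrate, 2 h at room temperature, reports bla expression.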

[16] = target: Beta-2 adrenergic receptor (Homo sapiens) (UniProt P07550); assay: Adrenergic beta2 receptor (ADRB2) small molecule antagonists, cell-based qHTS assay (AID 1963592); also: series mostly up to about 92 µM; nearly all actives have a fitted effect of over 50% in size
Beta-2 adrenergic receptor (Homo sapiens), sequence (P07550 whole entry, looked up): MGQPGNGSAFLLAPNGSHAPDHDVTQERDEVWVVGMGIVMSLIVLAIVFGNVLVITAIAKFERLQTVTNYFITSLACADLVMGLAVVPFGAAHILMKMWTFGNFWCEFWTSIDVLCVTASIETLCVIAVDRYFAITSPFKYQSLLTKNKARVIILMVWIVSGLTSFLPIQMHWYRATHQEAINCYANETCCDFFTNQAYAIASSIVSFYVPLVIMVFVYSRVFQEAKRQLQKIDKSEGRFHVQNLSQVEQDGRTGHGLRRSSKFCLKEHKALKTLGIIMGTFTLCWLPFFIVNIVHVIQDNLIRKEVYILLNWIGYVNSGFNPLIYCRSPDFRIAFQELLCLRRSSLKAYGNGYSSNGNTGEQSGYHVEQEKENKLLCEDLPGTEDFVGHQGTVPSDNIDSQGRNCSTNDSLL
How it was run: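 Assay format: CHO-ADRB2 cells, 18-20hr seeding at 37C/5% CO2, then compound plus 1nM isoproterenol agonist mix for 0.5hr RT. Homogeneous time-resolved fluorescence cAMP detection after 1hr, expressed as 665/615 nm ratio.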

[17] = target: Beta-2 adrenergic receptor (Homo sapiens) (UniProt P07550); assay: Adrenergic beta2 receptor (ADRB2) small molecule agonists, cell-based qHTS assay (AID 1963593);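 also: CHO cells stably overexpressing human ADRB2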
How it was run: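 CHO cells stably over-expressing ADRB2 were plated overnight at 37C, then dosed with compounds plus a stimulation mix containing 100uM IBMX and 25uM Ro-20-1724 for 0.5hr at room temperature. cAMP was measured by HTRF competition, 1hr.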

[18] = target: D(2) dopamine receptor (Homo sapiens) (UniProt P14416); assay: Dopamine D2 receptor (DRD2) small molecule agonists, cell-based qHTS assay (AID 1963594); also: nearly all actives have a fitted effect of over 35% in size
D(2) dopamine receptor (Homo sapiens), sequence (P14416 whole entry, looked up): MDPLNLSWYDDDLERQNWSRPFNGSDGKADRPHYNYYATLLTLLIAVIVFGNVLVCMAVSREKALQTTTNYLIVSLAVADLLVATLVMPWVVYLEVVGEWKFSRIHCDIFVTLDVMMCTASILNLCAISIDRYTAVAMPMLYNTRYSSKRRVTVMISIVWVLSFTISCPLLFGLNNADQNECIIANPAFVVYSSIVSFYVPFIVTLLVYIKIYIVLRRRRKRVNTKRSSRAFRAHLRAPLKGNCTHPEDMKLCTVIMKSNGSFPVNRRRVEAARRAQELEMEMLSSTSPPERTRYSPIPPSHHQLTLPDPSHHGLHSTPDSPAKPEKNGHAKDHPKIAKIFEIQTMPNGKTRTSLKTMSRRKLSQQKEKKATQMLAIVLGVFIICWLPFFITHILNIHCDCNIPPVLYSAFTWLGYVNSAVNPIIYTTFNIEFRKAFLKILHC
How it was run: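 HEK293 cells stably expressing human DRD2, pre-treated with PDE inhibitor Ro20-1724 (0.1 mM final) and compound 10 min at room temperature, then stimulated with NKH477 (200nM […]) for 30 min. cAMP read by HTRF (665/620 nm).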

[19] = target: D(2) dopamine receptor (Homo sapiens) (UniProt P14416); assay: Dopamine D2 receptor (DRD2) small molecule antagonists, cell-based qHTS assay (AID 1963595; active = well fitted inhibition curve with a large enough effect in the signal ratio in the repeat runs, with a control signal flat; the % refers to the signal ratio)
How it was run: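 Readout: HTRF cAMP, cAMP-d2 competing with cellular cAMP for anti-cAMP cryptate, read after 1 h. Cells: DRD2-HEK293. Conditions: 0.1 mM Ro20-1724, 12 nM quinpirole, 200 nM NKH477, 30 min RT.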

[20] = G protein-coupled receptor (GPCR) small molecule agonists, calcium flux assay: HEK293 wild type cell line counter screen (AID 1920065)
How it was run: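 Calcium flux counter screen: compound added in agonist mode at 15 concentrations in triplicate to dye-loaded parental HEK293 cells. Fluorescence (480/540) read kinetically for 3 min; ATP served as positive control.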

Measured: Potency

Cc1cncc(C)c1
inactive: [1] | [2] | [3] | [4] | [5] | [6] | [7] | [8] | [9] | [10] | [11] | [12] | [13] | [14] | [15] | [16] | [17] | [18] | [19]

C1=C\CC/C=C\CC/C=C\CC/1
inactive: [1] | [2] | [3] | [4] | [5] | [6] | [7] | [8] | [9] | [10] | [11] | [12] | [13] | [14] | [15] | [16] | [17] | [18] | [19]

COC(=O)/C=C/c1ccccc1
inactive: [1] | [2] | [3] | [4] | [20] | [7] | [8] | [10] | [11] | [12] | [13] | [14] | [15] | [16] | [17] | [18] | [19]

Cc1ccc(C(C)C)cc1O
inactive: [1] | [2] | [3] | [4] | [20] | [6] | [8] | [10] | [11] | [12] | [13] | [14] | [15] | [16] | [18] | [19]

O=C1CCCCC1
inactive: [1] | [2] | [3] | [4] | [20] | [6] | [8] | [11] | [12] | [13] | [14] | [15] | [16] | [17] | [18] | [19]

C#C[C@]1(O)CC[C@H]2[C@@H]3CCC4=CC(=O)CC[C@@H]4[C@H]3CC[C@@]21C
inactive: [1] | [2] | [3] | [4] | [20] | [16] | [17] | [18] | [19]

C[n+]1ccn(CCO)c1
inactive: [1] | [2] | [3] | [4] | [20] | [7] | [8] | [10] | [12] | [13] | [14] | [15] | [18] | [19]
